Source: PubChem BioAssay (Tox21)
Results filed as inconclusive are left out. Calls of active or inactive are those of the source. Unless noted, calls come from the whole dose curve; as a rule, active = well fitted curve in the direction sought with a large enough effect in the repeat runs; inconclusive = weak or mixed curves; inactive = no such curve, though single readings can be large; an effect the other way counts as inactive or inconclusive.

How the values were obtained:
[1] = qHTS assay to identify small molecule antagonists of the thyroid receptor (TR) signaling pathway - cell viability counter screen (AID 743064); conditions: GH3.TRE-Luc viability, CellTiter-Fluor, 24 h; series mostly up to 70.3 µM; note: nearly all actives have a fitted effect of over 50% in size
Outline: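 Compounds were tested on GH3.TRE-Luc cells in the presence of T3 at 1 nM final. Following 23.5 h at 37 °C, cell viability was quantified by CellTiter-Fluor.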

[2] = qHTS assay to identify small molecule antagonists of the thyroid receptor (TR) signaling pathway (AID 743065); conditions: GH3.TRE-Luc, T3-stimulated luciferase inhibition, 23.5 h; series mostly up to 70.3 µM; note: nearly all actives have a fitted effect of over 55% in size
Outline: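 GH3.TRE-Luc rat pituitary cells (two TREs driving luciferase) were dosed with compound, then stimulated with 1 nM T3 (final) for 23.5 h at 37 C. ONE-Glo luminescence was the read-out, with CellTiter-Fluor fluorescence as the cytotoxicity counter-screen.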

[3] = system: thyroid hormone receptor (rat, GH3 cells); assay: qHTS assay to identify small molecule agonists of the thyroid receptor (TR) signaling pathway (AID 743066; calls by dose curve); conditions: GH3.TRE-Luc cells, TR agonist luciferase, 24 h; series mostly up to 83.9 µM
[4] = qHTS assay to identify small molecule antagonists of the estrogen receptor alpha (ER-alpha) signaling pathway using the BG1 cell line - cell viability counter screen (AID 743081); conditions: BG1Luc4E2 viability, CellTiter-Fluor, 22 h; series mostly up to 70.3 µM;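 note: compound given together with 17beta-estradiol as the ER stimulus; nearly all actives have a fitted effect of over 45% in size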
[5] = molecular target: Aromatase (Homo sapiens) (UniProt P11511); assay: qHTS assay to identify aromatase inhibitors (AID 743083); conditions: MCF-7 aro ERE, testosterone-driven ERE luciferase, 24 h; series mostly up to 70.3 µM; note: nearly all actives have a fitted effect of over 55% in size
Aromatase (Homo sapiens), sequence (P11511 whole entry, looked up): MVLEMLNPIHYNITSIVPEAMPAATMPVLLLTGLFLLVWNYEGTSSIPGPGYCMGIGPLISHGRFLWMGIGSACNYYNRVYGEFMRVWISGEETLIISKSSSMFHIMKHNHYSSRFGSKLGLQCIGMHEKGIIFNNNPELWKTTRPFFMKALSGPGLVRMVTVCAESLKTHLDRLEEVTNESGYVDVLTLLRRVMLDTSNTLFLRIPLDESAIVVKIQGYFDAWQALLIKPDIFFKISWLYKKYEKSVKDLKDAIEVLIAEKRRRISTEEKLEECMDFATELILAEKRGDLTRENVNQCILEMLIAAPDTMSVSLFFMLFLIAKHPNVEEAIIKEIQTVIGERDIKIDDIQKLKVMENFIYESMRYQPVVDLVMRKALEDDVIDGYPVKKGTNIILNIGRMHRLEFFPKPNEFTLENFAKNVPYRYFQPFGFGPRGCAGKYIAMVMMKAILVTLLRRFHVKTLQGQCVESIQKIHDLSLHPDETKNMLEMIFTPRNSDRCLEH

[6] = qHTS assay to identify small molecule antagonists of the estrogen receptor alpha (ER-alpha) signaling pathway - cell viability counter screen (AID 743074; calls by dose curve;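 note: HEK293 cells carrying ER-alpha-UAS-bla reporter stimulated with 17beta-estradiol; nearly all actives have a fitted effect of over 45% in size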); conditions: ERalpha-bla HEK293 viability, CellTiter-Glo luminescence, 18 h; series mostly up to 69.4 µM
[7] = molecular target: Estrogen receptor (Homo sapiens) (UniProt P03372); assay: qHTS assay to identify small molecule antagonists of the estrogen receptor alpha (ER-alpha) signaling pathway (AID 743069; active = well fitted curve in the direction sought with a large enough effect in the signal ratio in the repeat runs, not every such curve was filed as active; the % refers to the signal ratio); conditions: HEK293 ER-alpha-UAS-bla, beta-lactamase ratio, antagonist mode; series mostly up to 69.4 µM
Estrogen receptor (Homo sapiens), sequence (P03372 whole entry, looked up): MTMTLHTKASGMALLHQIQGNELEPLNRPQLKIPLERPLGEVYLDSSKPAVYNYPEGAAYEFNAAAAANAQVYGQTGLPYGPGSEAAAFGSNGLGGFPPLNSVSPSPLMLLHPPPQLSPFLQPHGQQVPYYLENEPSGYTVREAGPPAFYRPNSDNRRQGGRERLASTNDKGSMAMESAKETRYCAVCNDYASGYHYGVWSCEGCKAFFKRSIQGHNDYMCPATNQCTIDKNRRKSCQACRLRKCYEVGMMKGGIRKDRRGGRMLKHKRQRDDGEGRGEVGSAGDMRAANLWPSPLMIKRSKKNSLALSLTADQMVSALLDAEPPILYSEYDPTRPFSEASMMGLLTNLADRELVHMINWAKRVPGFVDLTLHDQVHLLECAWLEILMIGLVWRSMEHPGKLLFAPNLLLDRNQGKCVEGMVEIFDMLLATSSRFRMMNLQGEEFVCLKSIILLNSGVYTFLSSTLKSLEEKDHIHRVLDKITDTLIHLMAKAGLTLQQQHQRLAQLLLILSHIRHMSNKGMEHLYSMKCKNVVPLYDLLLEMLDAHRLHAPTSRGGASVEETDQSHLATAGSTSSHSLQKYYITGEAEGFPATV
Outline: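 HEK293 ER-alpha-UAS-bla GripTite cells, held overnight in 2% charcoal-stripped FBS, 5,000 cells/well, preincubated 4 h, then compound plus 17beta-estradiol for 18 h at 37C. Beta-lactamase read by LiveBLAzer B/G FRET substrate, 2 h at room temperature.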

[8] = molecular target: Estrogen receptor (Homo sapiens) (UniProt P03372); assay: qHTS assay to identify small molecule agonists of the estrogen receptor alpha (ER-alpha) signaling pathway (AID 743075; calls by dose curve); conditions: HEK293 ER-alpha-UAS-bla, beta-lactamase FRET ratio, 18 h; series mostly up to 70.1 µM
[9] = molecular target: Estrogen receptor (Homo sapiens) (UniProt P03372); assay: qHTS assay to identify small molecule agonists of the estrogen receptor alpha (ER-alpha) signaling pathway using the BG1 cell line (AID 743079); conditions: BG1Luc4E2 cells, ERE-luciferase agonist, 22 h; series mostly up to 70.3 µM; note: nearly all actives have a fitted effect of over 20% in size
[10] = qHTS assay to identify small molecule antagonists of the estrogen receptor alpha (ER-alpha) signaling pathway using the BG1 cell line (AID 743080; calls by dose curve;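 note: BG1 cells stimulated with 17beta-estradiol alongside compound; nearly all actives have a fitted effect of over 25% in size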); conditions: BG1Luc4E2 ERE-luciferase antagonist mode, luminescence; series mostly up to 70.3 µM
Outline: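 Luciferase inhibition measured with ONE-Glo after 30 min at RT in BG1Luc4E2 cells given test compounds and 17beta-estradiol for 21.5 h at 37 C; CellTiter-Fluor viability read in the same wells beforehand.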

Measured: Potency

N#Cc1cscn1
inactive: [1] | [2] | [3] | [4] | [5]

O=[N+]([O-])c1c(Cl)cc(Cl)cc1Cl
inactive: [1] | [2] | [3] | [6] | [4] | [5]

NCc1ccc(S(N)(=O)=O)cc1
inactive: [1] | [2] | [3] | [6] | [4] | [5]

CN1CCOC(c2ccccc2)c2ccccc2C1 (stereo not given)
inactive: [1] | [2] | [3] | [6] | [4] | [5]

CCCCC1CCC(O)CC1 (stereo not given)
inactive: [1] | [2] | [3] | [6] | [4] | [5]

CC(Oc1cc(Cl)ccc1Cl)C(=O)O (stereo not given)
inactive: [1] | [2] | [3] | [6] | [4] | [5]

C=CC(=O)CCCCC
inactive: [1] | [2] | [3] | [4] | [5]

Nc1nc(-c2ccccc2)c(Br)c(=O)[nH]1
inactive: [1] | [7] | [6] | [8] | [9] | [10] | [4] | [5]

Cc1ccc(C(C)NC(=O)[C@@H](NC(=O)OC(C)C)C(C)C)cc1 (stereo not given in full)
inactive: [1] | [2] | [3] | [6] | [4] | [5]

CC(=O)OC(C)=O
inactive: [1] | [2] | [3] | [6] | [4] | [5]
